Data: PubChem BioAssay (NCI)
This is part of a sample that, as a whole, favours compounds with a hit. Of some 79,000 tested, about 15% had one in any assay. The source made the active and inactive calls. Cut-off read from the data, not from the text of the source: active = growth inhibition above about 70%; inactive = the rest.

Key:
[1] = NCI Yeast Anticancer Drug Screen. Data for the rad52 strain (AID 147);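 note: 0% = growth of vehicle-treated control cultures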; details: S. cerevisiae rad52 mutant growth inhibition, hits give high values
Procedure, shortened: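 DNA repair-defective yeast; compound exposure; growth scored against vehicle controls.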

[2] = NCI Yeast Anticancer Drug Screen. Data for the wt1 strain (AID 149);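 note: 0% = growth of vehicle-treated wt1 cultures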; details: S. cerevisiae wt1 strain (SPY 50644) growth inhibition, hits give high values
Procedure, shortened: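 Growth inhibition read against vehicle controls after compound exposure of the wt1 yeast strain.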

[3] = NCI Yeast Anticancer Drug Screen. Data for the mgt1 strain (AID 153); details: S. cerevisiae mgt1 mutant growth inhibition, hits give high values
Procedure, shortened: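 Growth inhibition relative to vehicle controls was scored for the mgt1 yeast strain after compound exposure.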

[4] = NCI Yeast Anticancer Drug Screen. Data for the rad50 strain (AID 155);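 note: 0% = growth of vehicle-only cultures of the same strain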; details: S. cerevisiae rad50 strain growth inhibition, hits give high values
Procedure, shortened: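 Readout: growth inhibition relative to vehicle-treated cultures. Compound exposure was carried out in a genetically defined yeast strain deficient in DNA damage repair.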

[5] = NCI Yeast Anticancer Drug Screen. Data for the mec2-1 strain (AID 157); details: S. cerevisiae mec2-1 strain, hits give high values
Procedure, shortened: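 Growth inhibition is read against vehicle-treated controls after compound exposure of the mec2-1 yeast strain, which is defective in DNA damage repair or cell cycle control.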

[6] = NCI Yeast Anticancer Drug Screen. Data for the rad14 strain (AID 159);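 note: 0% = growth of vehicle-treated control cultures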; details: S. cerevisiae rad14 strain growth inhibition, hits give high values
Procedure, shortened: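 Growth inhibition vs vehicle controls; genetically altered yeast strain (DNA damage repair defect) treated with test compounds.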

[7] = NCI Yeast Anticancer Drug Screen. Data for the sgs1 mgt1 strain (AID 161);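 note: 0% = growth of cultures given vehicle only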; details: S. cerevisiae sgs1 mgt1 strain, hits give high values
Procedure, shortened: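 This yeast growth screen uses a strain with defined DNA-repair lesions; compound-treated growth is compared with vehicle-treated growth.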

[8] = NCI Yeast Anticancer Drug Screen. Data for the CLN2oe strain (AID 163);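 note: 0% = growth of vehicle-only control cultures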; details: S. cerevisiae CLN2oe strain, hits give high values
Procedure, shortened: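 Compound-treated yeast; growth vs vehicle ctrl = % inhibition. Genetically altered strain (cell-cycle control).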

[9] = NCI Yeast Anticancer Drug Screen. Data for the cln2 rad14 strain (AID 165);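 note: 0% = growth equal to vehicle treated cultures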; details: S. cerevisiae cln2 rad14 strain, hits give high values
Procedure, shortened: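 Growth inhibition, relative to vehicle-treated controls, is the read-out. The test organism is a yeast strain with defined genetic alterations, cln2 rad14.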

[10] = NCI Yeast Anticancer Drug Screen. Data for the bub3 strain (AID 167); details: S. cerevisiae bub3 mutant strain, hits give high values
Procedure, shortened: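 Readout: yeast growth inhibition, expressed relative to vehicle-only wells. The test organism is a mutant strain from a panel with lesions in DNA repair or checkpoint genes.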

[11] = NCI Yeast Anticancer Drug Screen. Data for the wt2 strain (AID 169);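 note: 0% = growth of vehicle-treated yeast cultures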; details: S. cerevisiae wt2 strain growth inhibition, hits give high values
Procedure, shortened: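 Compound exposure of yeast; growth compared with vehicle controls; inhibition reported.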

[12] = NCI Yeast Anticancer Drug Screen. Data for the mlh1 strain (AID 171);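 note: 0% = growth of vehicle-treated control cultures of the same strain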; details: S. cerevisiae mlh1 strain growth inhibition, hits give high values
Procedure, shortened: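 Compounds are applied to a genetically altered yeast strain, and its growth is compared with that of vehicle-treated cultures to give percent inhibition.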

[13] = NCI Yeast Anticancer Drug Screen. Data for the sgs1 strain (AID 173);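 note: 0% = growth of vehicle-only control cultures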; details: S. cerevisiae sgs1 mutant, hits give high values
Procedure, shortened: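 Compounds applied to genetically altered yeast; growth compared with vehicle-treated cultures to give % inhibition.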

[14] = NCI Yeast Anticancer Drug Screen. Data for the mlh1 rad18 strain (AID 175); details: S. cerevisiae mlh1 rad18 strain growth inhibition, hits give high values
Procedure, shortened: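 Cells of a genetically altered yeast strain, deficient in DNA damage repair, were treated with compound. Their growth was then compared with that of vehicle-treated cultures to give inhibition.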

[15] = NCI Yeast Anticancer Drug Screen. Data for the rad18 strain (AID 177); details: S. cerevisiae rad18 mutant growth inhibition, hits give high values
Procedure, shortened: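 Compounds are applied to a repair-deficient yeast strain, and growth is compared with that of vehicle-treated cultures to give percent inhibition.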

[16] = NCI Yeast Anticancer Drug Screen. Data for the rad50EPP+ strain (AID 151);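 note: 0% = growth of vehicle-treated control cultures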; details: S. cerevisiae rad50 mutant strain, hits give high values
Procedure, shortened: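 rad50EPP+ yeast treated with test compounds. Readout: growth vs vehicle control.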

[17] = at 5.0 µM (retest, dose inferred, filed as 0.5)
[18] = at 50.0 µM (retest, dose inferred, filed as 5.0)

Measured: growth inhibition

CN(C)Cc1cc(N=Nc2ccc(Cl)cc2)cc(CN(C)C)c1O
active: [4]; [18] 73% | [5]; at 50.0 µM 88.9% | [7]; at 50.0 µM 95.2% | [9]; [18] 98% | [10]; [18] 73% | [10]; at 50.0 µM 91.2% | [11]; at 100.0 µM 80% | [13]; at 100.0 µM 95% | [14]; [18] 96% | [14]; at 50.0 µM 90.2%
inactive: [1]; at 1.2 µM 8% | [1]; at 3.7 µM 8% | [1]; at 11.0 µM 8% | [1]; at 33.0 µM 16% | [1]; at 100.0 µM 58% | [2]; at 1.2 µM 5% | [2]; at 3.7 µM 4% | [2]; at 11.0 µM 8% | [2]; at 33.0 µM 12% | [2]; at 100.0 µM 63% | [3]; at 1.2 µM 13% | [3]; at 3.7 µM 12% | [3]; at 11.0 µM 13% | [3]; at 33.0 µM 26% | [3]; at 100.0 µM 13% | [4]; at 1.2 µM 9% | [4]; at 3.7 µM 7% | [4]; [17] -15% | [4]; at 11.0 µM 8% | [4]; at 33.0 µM 10% | [4]; at 50.0 µM 56.8% | [4]; at 100.0 µM 25% | [5]; at 1.2 µM 15% | [5]; at 3.7 µM 17% | [5]; [17] -5% | [5]; at 11.0 µM 16% | [5]; at 33.0 µM 14% | [5]; [18] 47% | [5]; at 100.0 µM 15% | [6]; at 1.2 µM 12% | [6]; at 3.7 µM 13% | [6]; at 11.0 µM 10% | [6]; at 33.0 µM 11% | [6]; at 100.0 µM 34% | [7]; [17] 1% | [7]; [18] 46% | [8]; at 1.2 µM 23% | [8]; at 3.7 µM 22% | [8]; at 11.0 µM 26% | [8]; at 33.0 µM 26% | [8]; at 100.0 µM 18% | [9]; [17] 39% | [9]; at 50.0 µM 44% | [10]; at 1.2 µM 4% | [10]; at 3.7 µM 2% | [10]; [17] 12% | [10]; at 11.0 µM 2% | [10]; at 33.0 µM 5% | [10]; at 100.0 µM 3% | [11]; at 1.2 µM 5% | [11]; at 3.7 µM 5% | [11]; at 11.0 µM 8% | [11]; at 33.0 µM 15% | [12]; at 1.2 µM 14% | [12]; at 3.7 µM 12% | [12]; at 11.0 µM 12% | [12]; at 33.0 µM 10% | [12]; at 100.0 µM 18% | [13]; at 1.2 µM 4% | [13]; at 3.7 µM 8% | [13]; at 11.0 µM 15% | [13]; at 33.0 µM 26% | [14]; [17] 4% | [15]; at 1.2 µM 7% | [15]; at 3.7 µM 8% | [15]; at 11.0 µM 25% | [15]; at 33.0 µM 15% | [15]; at 100.0 µM 34%

OC1CCCc2c1cc1ccc3cccc4ccc2c1c34 (centres undefined)
active: [1]; at 11.0 µM 98% | [1]; at 33.0 µM 96% | [1]; at 100.0 µM 91% | [2]; at 11.0 µM 99% | [2]; at 33.0 µM 98% | [2]; at 100.0 µM 92% | [4]; at 11.0 µM 98% | [4]; at 33.0 µM 95% | [4]; [18] 92% | [4]; at 50.0 µM 95.6% | [4]; at 100.0 µM 88% | [5]; at 11.0 µM 99% | [5]; at 33.0 µM 96% | [5]; [18] 93% | [5]; at 50.0 µM 94.1% | [5]; at 100.0 µM 88% | [7]; [18] 94% | [7]; at 50.0 µM 97.4% | [8]; at 11.0 µM 99% | [8]; at 33.0 µM 97% | [8]; at 100.0 µM 91% | [9]; [18] 94% | [9]; at 50.0 µM 94% | [10]; at 11.0 µM 98% | [10]; at 33.0 µM 97% | [10]; [18] 92% | [10]; at 50.0 µM 95.5% | [10]; at 100.0 µM 89% | [11]; at 11.0 µM 100% | [11]; at 33.0 µM 98% | [11]; at 100.0 µM 94% | [12]; at 11.0 µM 98% | [12]; at 33.0 µM 97% | [12]; at 100.0 µM 90% | [13]; at 11.0 µM 99% | [13]; at 33.0 µM 97% | [13]; at 100.0 µM 90% | [14]; [18] 93% | [14]; at 50.0 µM 94.8%
inactive: [1]; at 1.2 µM -7% | [1]; at 3.7 µM -2% | [2]; at 1.2 µM -2% | [2]; at 3.7 µM -10% | [16]; at 1.2 µM 0% | [16]; at 3.7 µM 37% | [16]; at 11.0 µM 46% | [16]; at 33.0 µM 57% | [16]; at 100.0 µM 62% | [4]; at 1.2 µM -17% | [4]; at 3.7 µM -14% | [4]; [17] 30% | [5]; at 1.2 µM -5% | [5]; at 3.7 µM -5% | [5]; [17] 12% | [7]; [17] 29% | [8]; at 1.2 µM -9% | [8]; at 3.7 µM -14% | [9]; [17] -4% | [10]; at 1.2 µM -11% | [10]; at 3.7 µM -3% | [10]; [17] 4% | [11]; at 1.2 µM -1% | [11]; at 3.7 µM 10% | [12]; at 1.2 µM -16% | [12]; at 3.7 µM -10% | [13]; at 1.2 µM -8% | [13]; at 3.7 µM -3% | [14]; [17] 52%

FC(F)(F)c1nc2nc(Cl)c(Cl)nc2n1CCCN1CCOCC1
inactive: [1]; at 1.2 µM 2% | [1]; at 3.7 µM 11% | [1]; at 11.0 µM 20% | [1]; at 33.0 µM 20% | [1]; at 100.0 µM 32% | [2]; at 1.2 µM 0% | [2]; at 3.7 µM 1% | [2]; at 11.0 µM 7% | [2]; at 33.0 µM 12% | [2]; at 100.0 µM 18% | [3]; at 1.2 µM 0% | [3]; at 3.7 µM 5% | [3]; at 11.0 µM 8% | [3]; at 33.0 µM 22% | [3]; at 100.0 µM 34% | [4]; at 1.2 µM 5% | [4]; at 3.7 µM 13% | [4]; [17] 29% | [4]; at 11.0 µM 18% | [4]; at 33.0 µM 22% | [4]; [18] 63% | [4]; at 50.0 µM 67% | [4]; at 100.0 µM 27% | [5]; at 1.2 µM 2% | [5]; at 3.7 µM -15% | [5]; [17] 3% | [5]; at 11.0 µM 12% | [5]; at 33.0 µM 16% | [5]; [18] 15% | [5]; at 50.0 µM 33.1% | [5]; at 100.0 µM 27% | [6]; at 1.2 µM 6% | [6]; at 3.7 µM 11% | [6]; at 11.0 µM 36% | [6]; at 33.0 µM 44% | [6]; at 100.0 µM 53% | [7]; [17] 19% | [7]; at 50.0 µM 45.9% | [8]; at 1.2 µM 2% | [8]; at 3.7 µM 13% | [8]; at 11.0 µM 23% | [8]; at 33.0 µM 45% | [8]; at 100.0 µM 57% | [9]; [17] -16% | [9]; [18] 54% | [9]; at 50.0 µM -1.1% | [10]; at 1.2 µM 0% | [10]; at 3.7 µM 4% | [10]; [17] 9% | [10]; at 11.0 µM 22% | [10]; at 33.0 µM 52% | [10]; [18] 56% | [10]; at 50.0 µM 55.8% | [10]; at 100.0 µM 35% | [11]; at 1.2 µM -1% | [11]; at 3.7 µM 3% | [11]; at 11.0 µM 13% | [11]; at 33.0 µM 20% | [11]; at 100.0 µM 26% | [12]; at 1.2 µM 1% | [12]; at 3.7 µM 6% | [12]; at 11.0 µM 14% | [12]; at 33.0 µM 38% | [12]; at 100.0 µM 35% | [13]; at 1.2 µM 4% | [13]; at 3.7 µM 9% | [13]; at 11.0 µM 30% | [13]; at 33.0 µM 50% | [13]; at 100.0 µM 47% | [14]; [17] 5% | [14]; [18] 57% | [14]; at 50.0 µM 64.7% | [15]; at 1.2 µM -6% | [15]; at 3.7 µM 6% | [15]; at 11.0 µM 31% | [15]; at 33.0 µM 31% | [15]; at 100.0 µM 43%
active: [7]; [18] 72%
